Experimental data taken from the supplement of paper PMC11732987, “Enantioselective OTUD7B fragment discovery through chemoproteomics screening and high-throughput optimisation” (Communications Chemistry, 2025).

Key:
Experiment in all cases: log2 ratio of Biotin-Ahx-Ub-VS probe labelling (fragment/DMSO); higher = less target engagement (more negative = stronger competition), active = hit call of the paper (q ≤ 0.05, log2 ratio ≤ -1)
Details in all cases: compound concentration: 200 uM; treatment time: 3 h
USP34 = USP34 (UniProt Q70CQ2)
Procedure, shortened: (§1)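 Using Biotin-Ahx-Ub-VS at 0.5 µM final for 1 h, DUBs were labelled in HEK293T lysate (495 µg per sample) that had first been treated in triplicate with fragment at 200 µM or vehicle for 3 h. NeutrAvidin enrichment, LysC and trypsin digestion and diaPASEF LC-MS/MS followed. Spectronaut label-free quantities were global-median-normalised. Values are average log2 fragment/vehicle ratios by unpaired t-test, using proteins with ≥2 unique peptides.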

USP36 = target: T1, USP36 (UniProt Q9P275)
T1 sequence (whole entry): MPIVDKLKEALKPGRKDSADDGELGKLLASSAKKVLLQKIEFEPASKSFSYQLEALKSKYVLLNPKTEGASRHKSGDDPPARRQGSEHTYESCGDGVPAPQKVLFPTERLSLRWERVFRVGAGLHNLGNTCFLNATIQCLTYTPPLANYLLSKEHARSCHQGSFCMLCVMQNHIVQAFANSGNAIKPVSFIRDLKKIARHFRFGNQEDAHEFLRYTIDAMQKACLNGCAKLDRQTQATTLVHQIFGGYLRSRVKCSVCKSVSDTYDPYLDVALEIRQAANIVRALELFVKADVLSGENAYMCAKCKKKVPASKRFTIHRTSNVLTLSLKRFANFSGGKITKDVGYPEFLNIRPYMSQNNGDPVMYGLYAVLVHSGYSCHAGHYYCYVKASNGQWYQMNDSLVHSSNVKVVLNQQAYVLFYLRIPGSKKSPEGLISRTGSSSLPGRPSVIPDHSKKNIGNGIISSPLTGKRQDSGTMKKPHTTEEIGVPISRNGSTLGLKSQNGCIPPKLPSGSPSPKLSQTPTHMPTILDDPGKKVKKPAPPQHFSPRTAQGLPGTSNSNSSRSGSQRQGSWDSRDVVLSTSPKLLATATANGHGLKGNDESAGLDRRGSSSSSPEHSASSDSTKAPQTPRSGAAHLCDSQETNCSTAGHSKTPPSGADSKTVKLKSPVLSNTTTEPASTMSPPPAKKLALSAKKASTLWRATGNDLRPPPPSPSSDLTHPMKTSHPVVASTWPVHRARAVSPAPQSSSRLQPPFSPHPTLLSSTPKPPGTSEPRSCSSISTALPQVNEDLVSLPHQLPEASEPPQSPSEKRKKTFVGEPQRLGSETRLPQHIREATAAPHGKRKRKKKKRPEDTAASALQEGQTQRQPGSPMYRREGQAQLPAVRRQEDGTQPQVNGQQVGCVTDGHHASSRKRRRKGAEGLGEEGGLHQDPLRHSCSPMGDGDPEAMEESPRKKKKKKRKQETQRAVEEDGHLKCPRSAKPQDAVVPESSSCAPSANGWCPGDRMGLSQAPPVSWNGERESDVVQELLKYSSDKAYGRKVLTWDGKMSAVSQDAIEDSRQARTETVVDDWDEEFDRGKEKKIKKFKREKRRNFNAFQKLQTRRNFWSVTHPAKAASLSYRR
Procedure, shortened: as §1

USP38 = target: T2, USP38 (UniProt Q8NB14)
T2 sequence (whole entry): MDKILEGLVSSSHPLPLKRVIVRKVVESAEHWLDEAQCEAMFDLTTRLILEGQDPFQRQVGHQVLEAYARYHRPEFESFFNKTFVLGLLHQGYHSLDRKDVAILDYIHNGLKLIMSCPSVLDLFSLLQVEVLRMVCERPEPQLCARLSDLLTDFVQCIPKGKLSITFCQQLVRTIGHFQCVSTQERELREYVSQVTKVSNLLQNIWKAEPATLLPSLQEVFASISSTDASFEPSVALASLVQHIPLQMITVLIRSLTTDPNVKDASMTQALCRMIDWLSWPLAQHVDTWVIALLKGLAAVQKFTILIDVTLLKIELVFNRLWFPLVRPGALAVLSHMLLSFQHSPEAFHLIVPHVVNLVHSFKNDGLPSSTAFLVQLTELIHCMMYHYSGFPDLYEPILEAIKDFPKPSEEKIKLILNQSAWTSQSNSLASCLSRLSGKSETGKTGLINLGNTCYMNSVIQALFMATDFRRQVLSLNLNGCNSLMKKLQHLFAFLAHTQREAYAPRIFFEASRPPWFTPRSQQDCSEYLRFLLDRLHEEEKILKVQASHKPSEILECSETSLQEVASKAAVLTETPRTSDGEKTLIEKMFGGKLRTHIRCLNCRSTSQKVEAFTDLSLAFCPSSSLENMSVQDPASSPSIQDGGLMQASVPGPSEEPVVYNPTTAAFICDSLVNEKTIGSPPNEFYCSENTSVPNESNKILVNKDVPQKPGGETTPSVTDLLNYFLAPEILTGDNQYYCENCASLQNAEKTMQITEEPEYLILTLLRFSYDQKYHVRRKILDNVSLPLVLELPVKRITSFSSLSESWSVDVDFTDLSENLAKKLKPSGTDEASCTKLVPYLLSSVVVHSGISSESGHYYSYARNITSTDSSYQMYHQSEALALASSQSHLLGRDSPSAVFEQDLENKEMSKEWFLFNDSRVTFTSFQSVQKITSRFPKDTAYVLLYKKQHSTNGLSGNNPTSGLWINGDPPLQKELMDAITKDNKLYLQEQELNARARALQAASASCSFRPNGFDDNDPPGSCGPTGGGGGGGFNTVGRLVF
Procedure, shortened: as §1

USP39 = target: T3, USP39 (UniProt Q53GS9)
T3 sequence (whole entry): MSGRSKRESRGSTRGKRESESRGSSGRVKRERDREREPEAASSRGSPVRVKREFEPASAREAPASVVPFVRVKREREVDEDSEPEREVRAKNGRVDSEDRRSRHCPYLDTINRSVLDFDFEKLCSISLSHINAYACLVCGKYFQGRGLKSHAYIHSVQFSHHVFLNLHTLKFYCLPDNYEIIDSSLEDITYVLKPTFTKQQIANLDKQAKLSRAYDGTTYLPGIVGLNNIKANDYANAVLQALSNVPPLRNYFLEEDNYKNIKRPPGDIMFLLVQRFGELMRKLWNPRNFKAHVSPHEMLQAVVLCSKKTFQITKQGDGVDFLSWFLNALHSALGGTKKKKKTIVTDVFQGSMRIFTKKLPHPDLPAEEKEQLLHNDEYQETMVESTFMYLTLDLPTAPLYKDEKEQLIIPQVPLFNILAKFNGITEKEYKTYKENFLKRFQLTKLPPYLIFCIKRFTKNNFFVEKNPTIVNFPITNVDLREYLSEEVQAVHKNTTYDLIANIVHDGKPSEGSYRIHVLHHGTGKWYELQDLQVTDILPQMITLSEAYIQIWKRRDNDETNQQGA
Procedure, shortened: as §1

USP4 = target: T4, USP4 (UniProt Q13107)
T4 sequence (whole entry): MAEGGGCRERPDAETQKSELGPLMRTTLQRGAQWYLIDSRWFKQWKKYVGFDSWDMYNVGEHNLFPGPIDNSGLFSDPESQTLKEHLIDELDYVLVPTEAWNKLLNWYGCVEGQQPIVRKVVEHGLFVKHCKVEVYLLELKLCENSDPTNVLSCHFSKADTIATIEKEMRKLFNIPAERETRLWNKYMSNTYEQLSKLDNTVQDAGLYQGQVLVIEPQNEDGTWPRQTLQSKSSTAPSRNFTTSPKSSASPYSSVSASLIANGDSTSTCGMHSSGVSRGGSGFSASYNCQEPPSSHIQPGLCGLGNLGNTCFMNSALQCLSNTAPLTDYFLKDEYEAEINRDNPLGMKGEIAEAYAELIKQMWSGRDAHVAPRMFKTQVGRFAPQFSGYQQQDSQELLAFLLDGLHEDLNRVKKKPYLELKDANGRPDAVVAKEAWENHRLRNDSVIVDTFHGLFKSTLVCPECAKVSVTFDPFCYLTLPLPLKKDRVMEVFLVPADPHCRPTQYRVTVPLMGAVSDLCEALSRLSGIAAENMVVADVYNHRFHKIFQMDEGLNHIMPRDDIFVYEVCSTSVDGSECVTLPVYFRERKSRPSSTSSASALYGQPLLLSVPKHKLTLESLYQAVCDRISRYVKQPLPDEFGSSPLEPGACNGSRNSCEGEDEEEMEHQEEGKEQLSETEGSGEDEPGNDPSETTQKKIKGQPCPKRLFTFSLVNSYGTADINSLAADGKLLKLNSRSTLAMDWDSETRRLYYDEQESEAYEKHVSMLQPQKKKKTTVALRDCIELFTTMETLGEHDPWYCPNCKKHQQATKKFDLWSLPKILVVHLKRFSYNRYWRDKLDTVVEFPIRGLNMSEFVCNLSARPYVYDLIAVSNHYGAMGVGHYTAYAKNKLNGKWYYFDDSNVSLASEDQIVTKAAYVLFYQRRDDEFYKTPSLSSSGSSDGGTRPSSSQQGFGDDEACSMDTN
Procedure, shortened: as §1

Measured: log2 ratio of Biotin-Ahx-Ub-VS probe labelling

USP34, sequence (Q70CQ2 whole entry, the tested form may be a part): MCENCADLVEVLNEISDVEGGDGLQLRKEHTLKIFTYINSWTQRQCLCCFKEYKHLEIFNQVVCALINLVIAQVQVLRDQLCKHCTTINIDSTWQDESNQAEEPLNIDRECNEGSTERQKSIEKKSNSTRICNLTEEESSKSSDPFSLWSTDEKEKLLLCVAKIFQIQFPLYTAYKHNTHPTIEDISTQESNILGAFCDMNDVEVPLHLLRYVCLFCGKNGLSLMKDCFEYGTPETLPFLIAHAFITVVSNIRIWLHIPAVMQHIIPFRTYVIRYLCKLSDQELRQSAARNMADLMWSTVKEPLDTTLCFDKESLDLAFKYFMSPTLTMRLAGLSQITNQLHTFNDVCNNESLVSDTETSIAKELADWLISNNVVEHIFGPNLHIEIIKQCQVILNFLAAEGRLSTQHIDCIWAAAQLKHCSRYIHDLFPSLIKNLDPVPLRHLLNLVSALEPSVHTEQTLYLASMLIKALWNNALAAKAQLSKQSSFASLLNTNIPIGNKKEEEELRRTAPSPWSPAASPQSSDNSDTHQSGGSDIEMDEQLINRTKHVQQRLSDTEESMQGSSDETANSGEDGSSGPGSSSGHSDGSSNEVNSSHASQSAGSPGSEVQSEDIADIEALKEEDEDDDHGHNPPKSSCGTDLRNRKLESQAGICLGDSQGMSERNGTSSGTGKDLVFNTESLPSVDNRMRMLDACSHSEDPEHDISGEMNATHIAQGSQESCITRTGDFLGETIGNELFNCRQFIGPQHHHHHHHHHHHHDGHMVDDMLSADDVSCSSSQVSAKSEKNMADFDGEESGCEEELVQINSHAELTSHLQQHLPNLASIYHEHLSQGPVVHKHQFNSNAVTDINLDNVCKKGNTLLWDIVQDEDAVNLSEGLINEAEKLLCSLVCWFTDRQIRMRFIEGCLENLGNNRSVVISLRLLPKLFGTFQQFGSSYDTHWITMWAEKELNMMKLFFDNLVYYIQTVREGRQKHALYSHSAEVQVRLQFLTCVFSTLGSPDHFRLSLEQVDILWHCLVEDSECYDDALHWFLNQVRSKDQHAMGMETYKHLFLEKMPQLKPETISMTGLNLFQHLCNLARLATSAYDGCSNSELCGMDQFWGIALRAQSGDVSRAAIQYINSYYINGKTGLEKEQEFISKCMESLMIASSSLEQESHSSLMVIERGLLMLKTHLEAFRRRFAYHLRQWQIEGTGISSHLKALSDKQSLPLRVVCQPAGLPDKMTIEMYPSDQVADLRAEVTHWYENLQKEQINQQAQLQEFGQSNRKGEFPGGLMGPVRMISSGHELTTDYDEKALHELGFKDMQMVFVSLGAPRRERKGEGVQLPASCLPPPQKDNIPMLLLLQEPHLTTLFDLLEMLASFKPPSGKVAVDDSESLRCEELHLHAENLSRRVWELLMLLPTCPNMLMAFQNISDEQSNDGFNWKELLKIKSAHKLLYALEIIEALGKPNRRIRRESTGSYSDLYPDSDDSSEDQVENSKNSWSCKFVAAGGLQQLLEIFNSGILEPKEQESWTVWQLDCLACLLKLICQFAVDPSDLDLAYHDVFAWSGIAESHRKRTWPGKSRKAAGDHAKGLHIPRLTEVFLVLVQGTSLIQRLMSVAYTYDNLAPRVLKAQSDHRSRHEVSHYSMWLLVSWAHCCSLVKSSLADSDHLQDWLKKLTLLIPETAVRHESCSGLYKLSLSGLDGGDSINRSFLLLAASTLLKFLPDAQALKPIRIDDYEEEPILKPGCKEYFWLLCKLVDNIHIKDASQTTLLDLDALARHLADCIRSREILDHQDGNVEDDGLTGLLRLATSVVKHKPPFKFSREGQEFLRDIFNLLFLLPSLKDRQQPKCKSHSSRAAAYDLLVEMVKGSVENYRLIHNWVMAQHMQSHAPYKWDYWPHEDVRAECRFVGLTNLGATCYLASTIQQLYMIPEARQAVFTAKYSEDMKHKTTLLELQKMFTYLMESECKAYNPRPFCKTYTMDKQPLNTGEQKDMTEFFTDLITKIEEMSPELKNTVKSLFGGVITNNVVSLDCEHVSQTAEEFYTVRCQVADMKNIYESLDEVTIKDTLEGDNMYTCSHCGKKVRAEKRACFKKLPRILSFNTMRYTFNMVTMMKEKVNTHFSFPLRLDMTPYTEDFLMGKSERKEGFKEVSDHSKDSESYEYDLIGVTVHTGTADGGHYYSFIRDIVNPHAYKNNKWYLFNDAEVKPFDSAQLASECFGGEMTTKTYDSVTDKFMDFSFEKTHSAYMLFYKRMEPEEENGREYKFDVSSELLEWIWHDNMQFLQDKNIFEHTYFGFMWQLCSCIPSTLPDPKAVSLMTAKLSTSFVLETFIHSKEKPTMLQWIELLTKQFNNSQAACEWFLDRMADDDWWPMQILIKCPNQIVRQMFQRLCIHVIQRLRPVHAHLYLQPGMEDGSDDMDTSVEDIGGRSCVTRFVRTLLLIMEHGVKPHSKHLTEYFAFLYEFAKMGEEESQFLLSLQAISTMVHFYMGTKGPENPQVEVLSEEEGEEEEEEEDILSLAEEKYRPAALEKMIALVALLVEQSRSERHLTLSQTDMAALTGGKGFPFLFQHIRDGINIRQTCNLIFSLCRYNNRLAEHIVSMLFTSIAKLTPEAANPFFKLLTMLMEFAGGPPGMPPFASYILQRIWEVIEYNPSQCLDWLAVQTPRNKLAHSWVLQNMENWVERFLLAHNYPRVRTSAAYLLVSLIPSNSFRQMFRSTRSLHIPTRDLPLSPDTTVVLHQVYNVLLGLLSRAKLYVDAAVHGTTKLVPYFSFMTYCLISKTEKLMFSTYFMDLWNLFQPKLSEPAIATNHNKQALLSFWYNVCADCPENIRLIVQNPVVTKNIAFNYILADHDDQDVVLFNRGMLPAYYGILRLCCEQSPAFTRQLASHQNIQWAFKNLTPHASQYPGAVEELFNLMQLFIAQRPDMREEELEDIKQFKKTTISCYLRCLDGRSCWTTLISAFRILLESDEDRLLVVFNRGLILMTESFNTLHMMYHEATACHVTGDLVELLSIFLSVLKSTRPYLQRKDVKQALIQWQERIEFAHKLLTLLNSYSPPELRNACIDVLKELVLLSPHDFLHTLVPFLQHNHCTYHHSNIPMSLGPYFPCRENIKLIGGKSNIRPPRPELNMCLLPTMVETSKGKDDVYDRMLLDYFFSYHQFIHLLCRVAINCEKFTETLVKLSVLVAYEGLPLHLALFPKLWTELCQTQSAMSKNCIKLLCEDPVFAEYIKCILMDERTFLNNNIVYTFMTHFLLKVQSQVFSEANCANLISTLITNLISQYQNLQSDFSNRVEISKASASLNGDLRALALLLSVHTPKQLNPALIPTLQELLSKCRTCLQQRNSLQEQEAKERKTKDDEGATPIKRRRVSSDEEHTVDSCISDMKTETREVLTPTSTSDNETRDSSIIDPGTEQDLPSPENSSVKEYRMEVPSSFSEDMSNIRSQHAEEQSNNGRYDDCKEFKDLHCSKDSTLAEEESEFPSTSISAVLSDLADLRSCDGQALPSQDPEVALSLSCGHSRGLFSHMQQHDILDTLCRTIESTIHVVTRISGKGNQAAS

CS(=O)(=O)c1ccc(NC(=O)CCl)cc1
inactive: USP34 0.0382 | USP36 0.166 | USP38 0.0532 | USP39 -0.186 | USP4 -0.0813
